According to PubChem BioAssay (NCATS):
Records with an inconclusive call do not appear. Activity calls are given as the source filed them. Calls follow the shape of the dose curve; as a rule, active = well fitted cell-killing curve with a large enough effect; inconclusive = small, poorly fitted or top-dose-only effect, or effect the other way; inactive = flat fitted curve, though single readings scatter.

Columns and labels:
Assay in all cases: Primary qHTS to identify gynecologic anti-cancer compounds using libraries of approved drugs and bioactive compounds (AID 1345084); also: nearly all actives have a fitted effect of over 55% in size
C33A = conditions: Gynecologic cancer cell panel viability, ATPlite luminescence, 48 h; series mostly up to 57.5 µM
In short: (§1)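 Luminescence from the ATPlite ATP-monitoring reagent indicates viable cell number; lower signal means cytotoxicity. Cells received compound 16 h after seeding and were exposed for 48 h across five concentrations.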

CASKI = conditions: Gynecologic cancer cell panel viability, ATPlite luminescence, 48 h; series mostly up to 57.5 µM
In short: as §1

Es-2 = conditions: Gynecologic cancer cell panel viability, ATPlite luminescence, 48 h; series mostly up to 57.5 µM
In short: as §1

HeLa = conditions: Gynecologic cancer cell panel viability, ATPlite luminescence, 48 h; series mostly up to 57.5 µM
In short: as §1

Hek293T = conditions: Gynecologic cancer cell panel viability, ATPlite luminescence, 48 h, control line for the selectivity index; series mostly up to 57.5 µM
In short: as §1

JEG-3 = conditions: Gynecologic cancer cell panel viability, ATPlite luminescence, 48 h; series mostly up to 57.5 µM
In short: as §1

OV90 = conditions: Gynecologic cancer cell panel viability, ATPlite luminescence, 48 h; series mostly up to 57.5 µM
In short: as §1

PA-1 = conditions: Gynecologic cancer cell panel viability, ATPlite luminescence, 48 h; series mostly up to 57.5 µM
In short: as §1

SKOV3 = conditions: Gynecologic cancer cell panel viability, ATPlite luminescence, 48 h; series mostly up to 57.5 µM
In short: as §1

Tov-21-G = conditions: Gynecologic cancer cell panel viability, ATPlite luminescence, 48 h; series mostly up to 57.5 µM
In short: as §1

Tov112D = conditions: Gynecologic cancer cell panel viability, ATPlite luminescence, 48 h; series mostly up to 57.5 µM
In short: as §1
% is scaled to controls: 0 for no effect and ±100 for the full control effect.

COc1ccc(N2CCOCC2)c2sc(NC(=O)N3CCC(C)(O)CC3)nc12
inactive: Potency (C33A) | Potency (CASKI) | Potency (Es-2) | Potency (HeLa) | Potency (Hek293T) | Potency (JEG-3) | Potency (OV90) | Potency (PA-1) | Potency (SKOV3) | Potency (Tov-21-G) | Potency (Tov112D)

Cc1ccc(C)c(OCCn2cc(C(=O)O)c3ccccc32)c1
inactive: Potency (C33A) | Potency (CASKI) | Potency (Es-2) | Potency (HeLa) | Potency (Hek293T) | Potency (JEG-3) | Potency (OV90) | Potency (PA-1) | Potency (SKOV3) | Potency (Tov-21-G) | Potency (Tov112D)

C=CC1C(OC2OC(CO)C(O)C(O)C2O)OC=C2C(=O)N3C(C(=O)O)Cc4c([nH]c5ccccc45)C3CC21 (stereo not drawn)
inactive: Potency (C33A) | Potency (CASKI) | Potency (Es-2) | Potency (HeLa) | Potency (Hek293T) | Potency (JEG-3) | Potency (OV90) | Potency (PA-1) | Potency (SKOV3) | Potency (Tov-21-G) | Potency (Tov112D)

C[C@H](NC(c1cccc(C[P+](=O)O)c1)[C@H](C)O)c1ccc(Cl)c(Cl)c1 (stereo partly drawn)
inactive: Potency (C33A) | Potency (CASKI) | Potency (Es-2) | Potency (HeLa) | Potency (Hek293T) | Potency (JEG-3) | Potency (OV90) | Potency (PA-1) | Potency (SKOV3) | Potency (Tov-21-G) | Potency (Tov112D)

COC(=O)C1=CO[C@@H](O[C@@H]2O[C@H](CO)[C@@H](O)[C@H](O)[C@H]2O)C2C1C(=O)C[C@H]2C (stereo partly drawn)
inactive: Potency (C33A) | Potency (CASKI) | Potency (Es-2) | Potency (HeLa) | Potency (Hek293T) | Potency (JEG-3) | Potency (OV90) | Potency (PA-1) | Potency (SKOV3) | Potency (Tov-21-G) | Potency (Tov112D)

COc1ccc(C(=O)C2CCN(CC(=O)N(Cc3nc4c(c(=O)[nH]3)COCC4)CC3CC3)CC2)cc1
inactive: Potency (C33A) | Potency (CASKI) | Potency (Es-2) | Potency (HeLa) | Potency (Hek293T) | Potency (JEG-3) | Potency (OV90) | Potency (PA-1) | Potency (SKOV3) | Potency (Tov-21-G) | Potency (Tov112D)

O=C1CCC(=O)N(O)CCCCCNC(=O)CCC(=O)N(O)CCOCCNC(=O)CCC(=O)N(O)CCCCCN1
inactive: Potency (C33A) | Potency (CASKI) | Potency (Es-2) | Potency (HeLa) | Potency (Hek293T) | Potency (JEG-3) | Potency (OV90) | Potency (PA-1) | Potency (SKOV3) | Potency (Tov-21-G) | Potency (Tov112D)

COC(=O)C1=CO[C@@H](O)C2C(CO)=CCC12 (stereo partly drawn)
inactive: Potency (C33A) | Potency (CASKI) | Potency (Es-2) | Potency (HeLa) | Potency (Hek293T) | Potency (JEG-3) | Potency (OV90) | Potency (PA-1) | Potency (SKOV3) | Potency (Tov-21-G) | Potency (Tov112D)

CN(C)C(=O)NC1CCC(CCN2CCN(c3cccc(Cl)c3Cl)CC2)CC1 (stereo not drawn)
inactive: activity change, negative = cytotoxicity (C33A) 1.34% [at 11.6 µM] | activity change, negative = cytotoxicity (CASKI) 13.5% [at 11.6 µM] | activity change, negative = cytotoxicity (Es-2) 5.23% [at 11.6 µM] | activity change, negative = cytotoxicity (HeLa) -0.835% [at 11.6 µM] | activity change, negative = cytotoxicity (Hek293T) 12% [at 11.6 µM] | activity change, negative = cytotoxicity (JEG-3) 8.74% [at 11.6 µM] | activity change, negative = cytotoxicity (OV90) 0.264% [at 11.6 µM] | activity change, negative = cytotoxicity (PA-1) 1.34% [at 11.6 µM] | activity change, negative = cytotoxicity (SKOV3) 0.966% [at 11.6 µM] | activity change, negative = cytotoxicity (Tov-21-G) 4.37% [at 11.6 µM] | activity change, negative = cytotoxicity (Tov112D) 2.02% [at 11.6 µM]

O=C(NCc1ccccn1)Nc1nnc(-c2ccco2)o1
inactive: Potency (C33A) | Potency (CASKI) | Potency (Es-2) | Potency (HeLa) | Potency (Hek293T) | Potency (JEG-3) | Potency (OV90) | Potency (PA-1) | Potency (SKOV3) | Potency (Tov-21-G) | Potency (Tov112D)

C[C@]1(CO)CCC[C@]2(C)C3=C(CCC12)COC3 (stereo partly drawn)
inactive: Potency (C33A) | Potency (CASKI) | Potency (Es-2) | Potency (HeLa) | Potency (Hek293T) | Potency (JEG-3) | Potency (OV90) | Potency (PA-1) | Potency (SKOV3) | Potency (Tov-21-G) | Potency (Tov112D)

O=C(Nc1ccc(S(=O)(=O)Nc2ccccc2Cl)c(Cl)c1)c1ccccn1
inactive: Potency (C33A) | Potency (CASKI) | Potency (Es-2) | Potency (HeLa) | Potency (Hek293T) | Potency (JEG-3) | Potency (OV90) | Potency (PA-1) | Potency (SKOV3) | Potency (Tov-21-G) | Potency (Tov112D)

C[C@H](Oc1ccc(S(C)(=O)=O)cc1C(=O)N1CCN(c2ncc(C(F)(F)F)cc2F)CC1)C(F)(F)F
inactive: Potency (C33A) | Potency (CASKI) | Potency (Es-2) | Potency (HeLa) | Potency (Hek293T) | Potency (JEG-3) | Potency (OV90) | Potency (PA-1) | Potency (SKOV3) | Potency (Tov-21-G) | Potency (Tov112D)
